Screens from PubChem BioAssay.
Pol iota inh – qHTS for Inhibitors of Polymerase Iota; hit rate 1% among 390,000; DNA polymerase iota (Homo sapiens), Q9UNA4; Pol iota fluorescent replication assay, 10 min; Potency, µM (top dose mostly 115 µM), inactives show at the highest dose activity, negative = inhibition, most hits filed as inhibitors; AID 588590, 2011
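Pol iota at 10 nM preincubated 15 min with compounds at room temperature; reaction started with fluorescent substrate, 50 nM final. Fluorescence read kinetically at 0 and 10 min; buffer-only wells as negative control.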
GLS inhibitor – qHTS for Inhibitors of Glutaminase (GLS); Glutaminase kidney isoform, mitochondrial (Homo sapiens), O94925; GLS enzymatic activity, qHTS titration; Potency, µM (top dose mostly 45.5 µM), for the others: at the highest dose activity change, negative = inhibition, usual class: inhibitors; hit rate 0.21% among 410,000; AID 624170, 2012; further: on the % scale 0 is the no-effect control and ±100 the full control effect
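Human kidney-isoform GLS in 45 mM KH2PO4 pH 8.2, 0.02% Tween-20, with compound, started with 1mM L-Glutamine (added stock). Glutamate oxidase/HRP/Amplex red coupled fluorescence read at start and after 30 min at RT.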
KAT2A inh – qHTS Assay for Inhibitors of GCN5L2 | Potency, µM (titrated, usually from 58.9 µM), without a hit: top-dose activity change, negative = inhibition, actives largely listed as inhibitors | hit rate 0.21% among 390,000 | GCN5L2 HAT assay, ThioGlo1 CoA-SH fluorescence | Histone acetyltransferase KAT2A (Homo sapiens), Q92830; further: on the % scale 0 is the no-effect control and ±100 the full control effect
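Free CoA generated was detected with ThioGlo1 (50uM) fluorescence at Ex340nm/Em540nm, read immediately and after 20 min at room temperature. Enzyme, 20 nM in HEPES pH 7.5 buffer, saw compounds 15 min before adding 75uM H3(1-25) peptide and 70uM acetyl-CoA.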
Pol eta inh – qHTS for Inhibitors of Polymerase Eta | hit rate 1.2% among 390,000 | Potency, µM (doses to about 114 µM), for inactives: at the highest dose activity change, negative = inhibition, hits mostly inhibitors | recombinant Pol eta, fluorescent DNA replication assay | DNA polymerase eta (Homo sapiens), Q9Y253; further: on the % scale 0 is the no-effect control and ±100 the full control effect
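Pol eta at 10 nM preincubated with compounds 15 min at room temperature; reaction started with fluorescent substrate (50 nM final) and read kinetically at 0 and 10 min.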
POLB inh – qHTS Assay for Inhibitors of DNA Polymerase Beta. hit rate 1.3% among 340,000. Pol beta primer extension/strand displacement, fluorescence kinetic. Potency, µM (top dose mostly 114 µM), inactives show top-dose activity change, negative = inhibition, most hits filed as inhibitors. P06746; further: on the % scale 0 is the no-effect control and ±100 the full control effect
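Kinetic readout of DNA synthesis with strand displacement by Pol beta. Compound and 10 nM enzyme sit 15 min at room temperature; 50 nM substrate starts the reaction, read immediately and at 10 min.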
Pol kappa inh – qHTS for Inhibitors of Polymerase Kappa; DNA polymerase kappa (Homo sapiens), Q9UBT6; purified Pol kappa, fluorescent DNA synthesis assay, 10 min; Potency, µM (doses to about 107 µM), inactives show at the highest dose activity, negative = inhibition, hits mostly inhibitors; hit rate 0.53% among 400,000; further: on the % scale 0 is the no-effect control and ±100 the full control effect
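50 nM final substrate added after 15 min RT preincubation of 10 nM Pol kappa with compound; fluorescence read at 0 and 10 min.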
The depositor's hits bear a star; u = inconclusive; x = not tested or not shown; ! = not active in a repeat; [ ] = another dose, or the depositor's remark. Rows were chosen to be rich in hits. Some 2.4% of all compounds tested hit in one or more screens of this group. The call rests on the fitted dose curve; in most records, active means well fitted inhibition curve with a large enough effect; inconclusive means small, poorly fitted or top-dose-only effect, or another doubt; inactive means no such curve, though single readings can be large or run the other way. Potency means the concentration at half of the fitted maximal effect.

SMILES	Pol iota inh	GLS inhibitor	KAT2A inh	Pol eta inh	POLB inh	Pol kappa inh
CC[C@H]1OC(=O)[C@H](C)C(=O)[C@H](C)[C@@H](OC2O[C@H](C)C[C@H](N(C)C)[C@@H]2O)[C@@](C)(OC)C[C@@H](C)C(=O)[C@@H](C)C2N(CCCCn3cnc(-c4cccnc4)c3)C(=O)O[C@@]21C (stereo partly specified)	x	13%	4%	x	x	1%[19.4 µM]
CCn1c(SCC(=O)O)nnc1-c1cc2c(C)nn(-c3ccccc3)c2s1	2%	12%	-12%	-7%	10%	-2%
CN(C)c1ccc(/C=C2\C=Cc3ccccc32)cc1Cl	8%	x	x	x	x	-15%
Cc1c(Cl)cnc(NC(=O)COC(=O)C(NC(=O)c2ccco2)C(C)C)c1Cl (stereo unspecified)	u	-9%	-12%	89µM*	45µM*	-4%
O=C(O)c1cc(NS(=O)(=O)c2ccc(N3CCOCC3)c([N+](=O)[O-])c2)cc(C(=O)O)c1	7%	7%	30%	4%	-2%	-7%
CCCOc1ccc(-c2c(C(=O)N/N=C(\C)c3cccnc3)nnn2-c2nonc2N)cc1	45µM*	12%	-2%	4%	1%	-31%
CCOC(=O)Cc1cc(=O)n2[nH]c(-c3ccccc3)cc2n1	u	18%	1%	-6%	14%	-6%
CN1CCN(c2ncncc2-c2cccnc2)CC1	x	x	0.89µM*	x	x	u
C/C(=N\NC(=O)c1ccc(N2CCCC2=O)cc1)c1ccc(O)cc1O	45µM*	2%	u	-4%	-2%	-21%
O=C(Nc1nnc(S(=O)(=O)N2CCCCC2)s1)c1ccc(Cl)cc1	-26%	1%	11µM*!	1%	4%	-8%
COc1ccc(CNc2nc(-c3ccc(N(C)C)cc3)nc3ccccc23)c(OC)c1	x	x	-28%	x	x	-10%[60.1 µM]
CCCc1cc2c(-c3ccccc3)cc(=O)oc2cc1OCc1ccc(C(=O)O)o1	-11%	0%	u	79µM*	u	-12%
Cc1ccc2cc(N)ccc2n1	92%	-7%	1%	-4%	u	3%
CCN(CC)C(=O)c1sc(NC(=O)C(C)Sc2nc(-c3ccccc3)cc(C(F)(F)F)n2)c(C(=O)OC)c1C (stereo unspecified)	14%	-3%	-13%	-1%	4%	2%
O=C(O)Cn1c(CCS(=O)(=O)c2ccc(Br)cc2)nc2ccccc21	74%	0%	-1%	20µM*	14µM*	-36%
CCOc1cccc(C2C=C(c3ccc4c(c3)OCO4)NC(c3ccccc3Cl)N2)c1O (stereo unspecified)	-17%	x	x	x	x	-9%
COc1cc(NC(=O)c2cnc(N)s2)cc(C(=O)Nc2cccc(C(F)(F)F)c2)c1	2.2µM*	-1%	-27%	-9%	2%	-12%
O=C(O)c1ccccc1NC(=S)NC(=O)c1sc2ccccc2c1Cl	-5%	-2%	-15%	9%	23%	-6%
N/C(=C\C(=O)c1cc(Cl)ccc1O)C(Cl)(Cl)Cl	u	-10%	-6%	50µM*	13%	0%
Cc1cc(C)c(S(=O)(=O)/N=C2\C=CC(=O)C(Cl)=C2)c(C)c1	u	12%	-16%	u	35µM*	u
COc1ccccc1CNC(=O)CSc1ccsc1[N+](=O)[O-]	u	-16%	-4%	-5%	u	-16%
CCOCCn1c(=O)c2c(nc3n2CCN3c2ccc(C)c(C)c2)n(C)c1=O	u	-1%	-17%	-11%	20µM*	-7%
O=[N+]([O-])c1ccc(/C([O-])=C(/C(=S)NCc2ccco2)[n+]2ccccc2)cc1	39%	-2%	-17%	-15%	20µM*	-18%
CC(=O)NCc1ccc(C(=O)CSc2nnc(-c3ccncc3)n2Cc2ccccc2)o1	22µM*	-19%	-11%	20µM*	20µM*	79µM*
COc1cc(OC)cc(C(=O)N/N=C\c2ccoc2)c1	u	-1%	-6%	u	28µM*	-29%
Cc1ccc(Cl)cc1NC(=O)C1CCN(S(=O)(=O)c2cccc3nonc23)CC1	17%	-3%	-3%	-15%	u	-15%
